# High-throughput results: PubChem, University of Kansas High Throughput Screening Laboratory
# mHTT-CaM PPI inh – mutant huntingtin-calmodulin interaction inhibitors – biochemical, AlphaScreen, primary screen; AlphaScreen His-mHTT/GST-CaM binding, luminescence; inhibition, % at 15 µM; actives 3.6% (n = 190,000); AID 1671202, 2021;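 further: 0% = both proteins with DMSO and 100% = one protein alone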
# Target sequence (P42858 whole entry, looked up, stated change not applied): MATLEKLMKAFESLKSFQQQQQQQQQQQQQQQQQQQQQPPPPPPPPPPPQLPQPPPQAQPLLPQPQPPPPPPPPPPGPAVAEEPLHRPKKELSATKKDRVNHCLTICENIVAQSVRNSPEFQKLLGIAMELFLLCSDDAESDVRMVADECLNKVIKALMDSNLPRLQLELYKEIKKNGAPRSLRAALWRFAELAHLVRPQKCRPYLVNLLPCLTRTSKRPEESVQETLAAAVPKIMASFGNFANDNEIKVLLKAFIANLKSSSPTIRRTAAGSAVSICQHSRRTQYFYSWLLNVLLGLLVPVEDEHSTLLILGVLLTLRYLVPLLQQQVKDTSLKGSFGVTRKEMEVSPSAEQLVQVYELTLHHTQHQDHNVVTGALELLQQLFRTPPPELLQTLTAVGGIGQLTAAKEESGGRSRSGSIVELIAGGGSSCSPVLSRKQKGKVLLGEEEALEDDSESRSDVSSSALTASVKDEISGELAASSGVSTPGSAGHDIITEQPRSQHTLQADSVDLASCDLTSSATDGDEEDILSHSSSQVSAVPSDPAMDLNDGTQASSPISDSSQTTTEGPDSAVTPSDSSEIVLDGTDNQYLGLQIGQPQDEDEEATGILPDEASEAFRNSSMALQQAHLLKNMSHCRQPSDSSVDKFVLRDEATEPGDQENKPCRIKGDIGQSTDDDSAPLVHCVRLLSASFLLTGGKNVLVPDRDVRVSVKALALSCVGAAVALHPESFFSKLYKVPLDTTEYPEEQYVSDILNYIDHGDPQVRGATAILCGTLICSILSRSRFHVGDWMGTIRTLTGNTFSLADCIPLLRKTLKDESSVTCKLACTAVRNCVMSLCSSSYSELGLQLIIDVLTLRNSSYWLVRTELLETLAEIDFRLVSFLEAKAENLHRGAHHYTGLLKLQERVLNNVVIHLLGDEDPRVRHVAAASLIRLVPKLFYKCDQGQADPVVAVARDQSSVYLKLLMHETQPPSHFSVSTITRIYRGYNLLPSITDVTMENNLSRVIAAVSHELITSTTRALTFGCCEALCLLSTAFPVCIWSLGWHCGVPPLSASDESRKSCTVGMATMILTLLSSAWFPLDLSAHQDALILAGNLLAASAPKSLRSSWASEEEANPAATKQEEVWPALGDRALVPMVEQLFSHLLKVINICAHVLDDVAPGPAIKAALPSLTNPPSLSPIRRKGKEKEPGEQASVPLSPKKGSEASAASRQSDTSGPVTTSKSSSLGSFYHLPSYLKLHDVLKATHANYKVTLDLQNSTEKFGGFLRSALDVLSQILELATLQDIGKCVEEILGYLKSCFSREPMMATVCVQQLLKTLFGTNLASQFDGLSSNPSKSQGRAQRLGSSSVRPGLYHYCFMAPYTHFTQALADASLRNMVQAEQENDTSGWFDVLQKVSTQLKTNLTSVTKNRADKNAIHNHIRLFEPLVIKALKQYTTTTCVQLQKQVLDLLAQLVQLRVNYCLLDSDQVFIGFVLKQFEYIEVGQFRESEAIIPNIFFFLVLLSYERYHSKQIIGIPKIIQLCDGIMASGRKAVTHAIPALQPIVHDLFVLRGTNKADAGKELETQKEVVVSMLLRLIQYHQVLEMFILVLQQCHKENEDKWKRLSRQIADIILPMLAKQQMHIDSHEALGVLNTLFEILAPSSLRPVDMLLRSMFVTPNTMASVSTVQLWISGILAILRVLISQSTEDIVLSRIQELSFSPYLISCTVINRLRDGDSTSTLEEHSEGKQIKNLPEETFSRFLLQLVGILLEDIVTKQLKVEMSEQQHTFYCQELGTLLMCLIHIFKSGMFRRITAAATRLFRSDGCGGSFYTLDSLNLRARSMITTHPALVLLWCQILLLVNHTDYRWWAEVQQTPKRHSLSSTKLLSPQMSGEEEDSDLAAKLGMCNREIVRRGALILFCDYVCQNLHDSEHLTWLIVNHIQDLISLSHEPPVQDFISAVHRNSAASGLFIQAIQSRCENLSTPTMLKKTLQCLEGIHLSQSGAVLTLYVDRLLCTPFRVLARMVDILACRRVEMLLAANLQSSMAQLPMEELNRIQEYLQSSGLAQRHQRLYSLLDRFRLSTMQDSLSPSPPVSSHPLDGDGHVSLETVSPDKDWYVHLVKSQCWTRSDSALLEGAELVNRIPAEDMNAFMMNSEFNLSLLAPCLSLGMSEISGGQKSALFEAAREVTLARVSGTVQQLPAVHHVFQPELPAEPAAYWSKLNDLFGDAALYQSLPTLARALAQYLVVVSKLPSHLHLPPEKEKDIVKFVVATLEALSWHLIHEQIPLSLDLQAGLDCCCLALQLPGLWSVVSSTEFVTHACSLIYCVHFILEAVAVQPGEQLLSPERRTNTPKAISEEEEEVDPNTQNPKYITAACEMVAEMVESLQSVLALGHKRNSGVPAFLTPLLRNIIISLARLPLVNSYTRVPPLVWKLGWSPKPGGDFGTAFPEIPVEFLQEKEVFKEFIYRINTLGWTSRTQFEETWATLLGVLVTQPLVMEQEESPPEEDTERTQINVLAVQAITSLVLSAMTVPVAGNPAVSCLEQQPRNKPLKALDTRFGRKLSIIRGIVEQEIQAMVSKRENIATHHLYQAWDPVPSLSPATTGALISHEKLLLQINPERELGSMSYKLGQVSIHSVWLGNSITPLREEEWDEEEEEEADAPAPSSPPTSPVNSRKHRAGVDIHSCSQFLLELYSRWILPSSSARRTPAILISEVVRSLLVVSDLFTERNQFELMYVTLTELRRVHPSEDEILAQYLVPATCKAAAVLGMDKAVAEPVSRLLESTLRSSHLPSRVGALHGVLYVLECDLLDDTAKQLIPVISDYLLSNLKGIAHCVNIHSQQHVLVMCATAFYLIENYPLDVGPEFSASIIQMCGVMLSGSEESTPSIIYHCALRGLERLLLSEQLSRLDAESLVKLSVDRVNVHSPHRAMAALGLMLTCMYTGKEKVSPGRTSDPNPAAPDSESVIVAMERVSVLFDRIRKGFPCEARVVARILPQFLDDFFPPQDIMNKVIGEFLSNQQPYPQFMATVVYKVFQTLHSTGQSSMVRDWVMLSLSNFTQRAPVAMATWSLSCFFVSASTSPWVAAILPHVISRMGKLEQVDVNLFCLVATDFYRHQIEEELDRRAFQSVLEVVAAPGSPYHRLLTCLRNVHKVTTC
# Pf apPOL inh – Pf-apPOL inhibitors, biochemical, fluorescence; inhibition, % at 10 µM; actives 0.25% (n = 210,000); Recombinant Pf-apPOL, molecular beacon fluorescence, 1.5 h; AID 1794808, 2022
# * hit, by the source's call; · = no result given. The list is not random: actives were taken first. Their share in the collection is about 3.5%. No stated cut-off is given here; in the data, active means inhibition above about 50%; inactive means the rest.
SMILES,mHTT-CaM PPI inh,Pf apPOL inh
CC(=O)NC(c1ccc([N+](=O)[O-])cc1)c1ccc2cccnc2c1O (configuration not stated),100*,-4
COc1cccc(C2C=C(c3ccc(F)cc3)Nc3ncnn32)c1OC (configuration not stated),56*,-5
Cc1c(CCOC(=O)CC23CC4CC(CC(C4)C2)C3)sc[n+]1CC(=O)c1ccccc1,94*,-4
Fc1ccc(C2Nc3ccc(F)cc3C3C=CCC32)cc1 (configuration not stated),94*,-1
COc1ccc(CC(=O)N2CCc3ccccc3C2)cc1,4,-5
O=C(NCCc1cccs1)c1cccc(N2CCNC(c3ccccc3)C2)n1 (configuration not stated),87*,34
Cc1nn(S(=O)(=O)c2cccc([N+](=O)[O-])c2)c(C)c1Br,6,4
COc1ccc(-c2nnc(NC(=O)c3ccc(S(=O)(=O)N4CCCCC4)cc3)o2)cc1,-1,74*
O=C(c1cc(F)cc(F)c1)N1CCCN(c2cc(-c3ccccc3)[nH]n2)CC1,35,-7
Cc1sc2ncn(CC(=O)N(C)Cc3ccccc3)c(=O)c2c1S(=O)(=O)N1CCOCC1,7,-3
O=C(NCc1ccco1)N1CCc2nc3cc(-c4ccccc4Cl)[nH]n3c(=O)c2C1,68*,27
CCCN(C)C(=O)c1ccccc1N1CCC(NC(C)=O)CC1,10,-23
Cc1ccc2nc(/C(C#N)=C/c3ccc(-c4ccc5c(c4)C(=O)NC5=O)o3)[nH]c2c1,68*,-4
Cc1c(C(=O)NCc2ccccn2)oc2ccc(S(=O)(=O)N3CCOCC3)cc12,3,2
COc1ccc(/C=c2\sc3nc(-c4ccc(C)cc4)nn3c2=O)c(OC)c1,-1,-6
O=C(c1cc(C2CC2)[nH]n1)N1CCc2nc3cc(-c4ccccc4Cl)[nH]n3c(=O)c2C1,59*,26
CC(C)(C)c1ccc(C(=O)Nc2cccc(C(=O)O)c2)cc1,4,-4
N#Cc1cccc(C(=O)Cc2cccc(Oc3ccccc3)c2)c1,·,56*
O=C(Cc1csc(NC(=O)C2CCCC2)n1)Nc1nc(-c2cccnc2)cs1,-17,-9
O=[N+]([O-])c1cc(C=Nc2ccc3nc(-c4ccccc4)[nH]c3c2)c(O)c([N+](=O)[O-])c1,19,-4
O=C(c1cn2c(n1)CSCC2)N1CCC(Cc2ccccc2)CC1,57*,1
Cc1ccc(O)c(N=Cc2cc3c(cc2[N+](=O)[O-])OCO3)c1,99*,-3
CCOc1ccccc1CN1CCc2nc(N3CCN(CC)CC3)ncc2C1,26,-1
O=C(Nc1ccc(F)cc1)c1cc(S(=O)(=O)NC2CCCC2)ccc1F,0,36
Fc1ccc(-c2cc3n(n2)CCCN(Cc2cccc(F)c2)C3)cc1,92*,-5
SMILES,mHTT-CaM PPI inh,Pf apPOL inh
CCC(=O)NCCc1nc2ccccc2n1Cc1ccccc1F,0,-4
Cc1ccc(NC(=O)N2CCn3c(C)ccc3C2C(C)C)cc1C (configuration not stated),6,-4
CC(C)C1C(=O)N(Cc2cn(CCC3OCCCO3)nn2)CCS(=O)(=O)N1Cc1ccc(-c2ccc(Cl)c(Cl)c2)cc1 (configuration not stated),74*,-6
Cc1ccc(CSCc2ccc(C(=O)NCc3ccccn3)o2)cc1,32,-24
CC(=O)c1cccc(NC(=O)c2cc3c(n2C)CCN(Cc2cccc(F)c2)C3)c1,60*,-2
Cc1ccc(Cl)cc1NC(=O)CC(NCc1ccccn1)C(=O)O (configuration not stated),100*,-8
O=C(NCc1ccccc1)N1CCCC(OCc2nc(C3CC3)no2)C1 (configuration not stated),-17,-2
Cn1cnc2ccc(-c3noc(CCc4c[nH]c5ccccc45)n3)cc21,76*,-3
COc1ccc(S(=O)(=O)Nc2ccccc2C)cc1OC,-3,-4
Cn1c(C(=O)NC2CC2)cc2c1CCN(Cc1cccc(F)c1)C2,26,-4
Cc1cccc(/C=C/c2ccc3cccc(O)c3n2)c1O,38,-3
COCC1CCN(C(=O)c2cn3ccnc(-c4ccccc4)c3n2)CC1,9,0
Cc1ccc(S(=O)(=O)N=C2C=CC(=O)C(Br)=C2)c(C)c1,93*,-8
Cc1cc(C2CC(C(=O)NCc3cccnc3)CN(C(=O)NC(C)C)C2)ccc1F (configuration not stated),67*,0
O=C(Nc1cc(-c2nc3ccccc3s2)ccc1Cl)c1ccco1,4,6
COc1cc(OC)c2c(-c3ccccc3)cc(=O)oc2c1C(CCN1CCCC1)c1ccc2c(c1)OCO2 (configuration not stated),100*,-18
CCCn1cc2c3c(cccc31)CN(C(=O)c1ccccc1)CC2,70*,-3
COc1cc(CNc2ccc(F)c(F)c2)cc([N+](=O)[O-])c1O,16,4
Cc1cccc(-c2oncc2CN2CCC(C(N)=O)CC2)c1,21,-3
CC(C(=O)Nc1nc2ccccc2[nH]1)n1nc(-c2ccco2)ccc1=O (configuration not stated),17,1
O=C(c1ccc(-c2ccsc2)nc1)N1CCN(C2CCCCC2)CC1,-3,-1
Cc1ccc(S(=O)(=O)N=C2C=CC(=O)C=C2)cc1,46,-5
CCOc1ccc(/C=C2/N=C(C3CCCCC3)OC2=O)cc1,1,-3
CC(C)CC(=O)NCCC1CCN(C(=O)c2ccccc2)CC1,30,-4
CCn1ccc2c(cc(C(=O)NCc3ccc(C)o3)n2C)c1=O,-2,1
SMILES,mHTT-CaM PPI inh,Pf apPOL inh
O=C(Oc1ccc2c(c1)OC(=Cc1ccccc1Br)C2=O)c1ccco1,50*,-4
O=C(Nc1ccccc1[N+](=O)[O-])c1ccc(Cl)c(S(=O)(=O)NCc2ccccc2)c1,34,-6
O=C(C1CCN(CC2CC=CCC2)CC1)N1CCCC1 (configuration not stated),2,-3
COc1ccc(Cl)cc1NC(=O)NCCc1ccc(N(C)C)cc1,55*,-3
O=C1c2ccccc2C(=O)N1c1ccc(N2C(=O)c3ccccc3C2=O)c(Cl)c1,20,0
CCN(CC)c1cc2c(c3c1ccn3C)C1CCC2O1 (configuration not stated),5,2
COc1ccc(CNc2ccccc2F)cc1OCc1ccccc1,-46,3
FC(F)(F)C1CC(c2ccco2)Nc2ncnn21 (configuration not stated),3,-6
CCOC(=O)c1c(C(C)(C)C)oc2ccc(OCC=C(C)C)cc12,-38,-10
N#CC1=C(N)Oc2n[nH]c(-c3ccc(Cl)c(Cl)c3)c2C1c1ccc(O)c(O)c1 (configuration not stated),99*,0
Cc1ccc(NC(=O)C2(C)Oc3cccnc3NC2=O)cc1 (configuration not stated),-8,-4
